BRCA1 expr up: increases BRCA1 expression; MCF7-BRCA1-FFLuc reporter, luminescence, 48 h; response scale: scaled: vehicle 0%, 10 µM genistein 100%; Potency, µM (series often up to 46.1 µM), for the others: at the highest dose activation, most hits filed as activators; 1.1% of 380,000 active; note: potency is the fitted concentration of half-maximal effect; nearly all actives have a fitted effect of over 80% in size
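Activators of BRCA1 expression were detected as increased firefly luciferase luminescence in engineered MCF7 cells after 48 h compound incubation. Signals were scaled to genistein 10 microM as full activation.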
PTHR1 ag: PTHR1 (human) receptor agonism | 0.075% of 410,000 active | Potency, µM (highest dose often 115 µM), for inactives: at the top dose activation, hits mostly activators | AID 743266 | HEK293 GP2 PTHR1 cells, GloSensor cAMP luminescence, 1 h; note: potency is the fitted concentration of half-maximal effect; nearly all actives have a fitted effect of over 55% in size
Target sequence (Q03431 whole entry, looked up): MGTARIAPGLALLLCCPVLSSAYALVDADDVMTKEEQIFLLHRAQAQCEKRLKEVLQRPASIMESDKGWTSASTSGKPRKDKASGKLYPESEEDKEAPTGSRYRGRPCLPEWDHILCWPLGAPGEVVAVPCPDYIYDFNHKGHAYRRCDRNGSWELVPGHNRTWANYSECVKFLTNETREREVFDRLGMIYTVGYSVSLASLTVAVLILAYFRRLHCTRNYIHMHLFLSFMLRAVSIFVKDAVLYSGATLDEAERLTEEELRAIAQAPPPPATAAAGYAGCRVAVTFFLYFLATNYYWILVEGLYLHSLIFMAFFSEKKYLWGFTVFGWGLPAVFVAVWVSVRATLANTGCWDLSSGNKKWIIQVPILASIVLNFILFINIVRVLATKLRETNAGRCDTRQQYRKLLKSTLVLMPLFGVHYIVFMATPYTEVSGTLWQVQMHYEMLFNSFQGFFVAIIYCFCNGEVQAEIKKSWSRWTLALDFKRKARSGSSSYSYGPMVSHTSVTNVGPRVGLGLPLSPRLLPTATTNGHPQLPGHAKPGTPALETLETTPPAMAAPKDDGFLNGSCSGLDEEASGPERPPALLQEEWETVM
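HEK-293-derived GP2 cells expressing PTHR1 and a GloSensor cAMP reporter, 3,000/well, plated overnight, given luciferin plus IBMX (each 0.5 mM as added) for 1 h at 37 °C, then compound for 1 h at 37 °C. Luminescence was read after 15 min at room temperature.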
LDHA inh: blocks human lactate dehydrogenase A. purified LDHA, NADH/diaphorase-resazurin fluorescence; active compounds read low. activity change, % (values are at about 110 or 230 µM). 0.15% of 480,000 active; in the data active = activity change below about -30%; inconclusive = mostly about -25% to -30%;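 note: plate controls were DMSO wells for no effect and wells without enzyme for full effect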
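Enzyme activity of human lactate dehydrogenase 5 (2 nM; 0.06 mM NADH, 0.2 mM pyruvate, 5 min, RT) is measured via a resazurin/diaphorase fluorescence readout of residual NADH.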
RGS4 inh: blocks human RGS4-accelerated GTP hydrolysis | P49798 | Transcreener GDP fluorescence polarization, RGS4-accelerated GTP hydrolysis | Potency, µM (titrated, usually from 114 µM), for inactives: at the top dose activity change, negative = inhibition, most hits filed as inhibitors | 0.039% of 390,000 active | AID 504845; note: potency is the fitted concentration of half-maximal effect; % is set by controls: 0 for no effect and ±100 for the full control effect; nearly all actives have a fitted effect of over 75% in size
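MLSMR compounds (23 nl, pin-transferred) preincubated 10 min at room temperature with a 500nM (2x) first reagent, then RGS4 at 900nM (2x) plus Transcreener GDP mix added; fluorescence polarization (620/688 nm) read before and after 90 min at 30 °C.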
p53 reactivation: re-activators of mutant p53 | Potency, µM (highest dose often 92.2 µM), inactives show at the highest dose activity change, positive = activation, actives largely listed as activators | H1299 p53-A138V BP100-luciferase reporter, luminescence, 24 h | 0.063% of 320,000 active; note: potency is the fitted concentration of half-maximal effect; % of control where 0% means no effect; nearly all actives have a fitted effect of over 45% in size
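p53-null H1299 cells stably carrying temperature-sensitive p53-A138V and a BP100-luciferase reporter were pinned with compounds (4-point, 1:5 series) and held 24 hrs at 37 deg C. Luminescence was read 10 min after detection reagent.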
* marks the source's active call; other numbers are inactive results; i = inactive; ? = inconclusive; nt = no result given; ! = not confirmed by another sample; [ ] = another dose, or the depositor's remark. Rows were chosen to be rich in hits. Some 1.1% of all compounds tested hit in one or more screens of this group. Unless noted, calls come from the whole dose curve; as a rule, active = well fitted curve in the direction sought with a large enough effect; inconclusive = small, poorly fitted or top-dose-only effect, or another doubt; inactive = no such curve, though single readings can be large; an effect the other way counts as inactive or inconclusive.

SMILES	BRCA1 expr up	PTHR1 ag	LDHA inh	RGS4 inh	p53 reactivation
c1ccc(-c2csc(NC3CCCCC3)n2)cc1	2.8µM*	-22%	-8	-24%	?
COc1ccc(C2=NOC(CN3C(=O)c4ccccc4S3(=O)=O)C2)cc1 (configuration not stated)	2.8µM*	-14%[57.5 µM]	-2	-1%	?
Cc1cc(N2CCOCC2)n2ncc(-c3ccccc3)c2n1	-61%	i	2	5%	7%
O=C(NCCc1ccccc1)C(=O)NC1CCCCC1	4µM*	22%	3	6%	12%
Cc1ccc(OCC(O)Cn2nc(-c3ccco3)oc2=O)cc1 (configuration not stated)	nt	nt	-1	nt	nt
O=C(O)C1=CC(=C(c2ccc(O)c(C(=O)O)c2)c2ccc(O)c(C(=O)O)c2)C=CC1=O	0%	nt	-75*	11µM*	-5%
N#C/C(=C/c1ccccc1)C(=O)OCC(=O)N1CCC(Cc2ccccc2)CC1	nt	nt	1	nt	nt
CC(C)C(=O)Nc1ccccc1C(=O)OCC(=O)c1ccc2c(c1)OCCO2	-1%	-5%	-7	-18%	?
O=S(Cc1ccc(Cl)cc1)Cc1c(Cl)cccc1Cl (configuration not stated)	nt	nt	4	nt	nt
C=CCn1c(SCC(C)=O)nc2scc(-c3ccc(C)o3)c2c1=O	13µM*	-11%	-7	?	?
COc1ccccc1OCc1cc(C(=O)N2CCCC(OCc3cccnc3)C2)no1 (configuration not stated)	7.1µM*	-16%	0	-18%	28%
Nn1c(SCc2ccccc2)nc2c(cnn2-c2ccccc2)c1=O	3.2µM*	-44%	-6	5%	21%
O=[N+]([O-])c1ccc(/C=N\N2CCN(c3ccc(Cl)cc3)CC2)cc1	-29%	-23%[57.5 µM]	0	21%	1%
COc1ccc2c(c1)CCc1sc(NC(=O)c3ccco3)nc1-2	10µM*	-12%	11	-51%	?
COc1ccc(C(=O)Nc2cccc(-c3nc4cc(Cl)ccc4o3)c2)c(OC)c1	nt	nt	-1	nt	nt
c1ccc(Cn2c(-c3ccco3)nc3nc4ccccc4nc32)cc1	?	-29%	3	-46%	?
O=C(NCC(=O)N1CCCCC1)c1sc2ccccc2c1Cl	4.5µM*	-22%	-2	-13%	?
CCN(CC)c1ccc(CNc2ccc3c(c2)ncn3CC)cc1	-15%	-1%	15	-5%	-5%
CC1CCN(C(=O)CSc2nnc(-c3ccccc3)o2)CC1	nt	i	-5	-17%	nt
Fc1cccc(CSc2nc3ccncc3[nH]2)c1	?	i	-18	25%	?
O=C(O)CCc1ccc(-c2ccccc2)n1-c1cccc(C(=O)O)c1	13µM*	i	-1	-12%	?
CCS(=O)(=O)N1CCN(Cc2ccccc2OC)CC1	0%	-7%[57.5 µM]	-31*	14%	-7%
COc1cc(=O)n(-c2ccccc2C)nc1C(=O)NCc1ccc(Cl)cc1	nt	nt	-4	nt	nt
O=c1c2ccccc2sn1-c1cccc(Cl)c1	51%	-51%	-11	nt	nt
CC[N+]1(C)CC2CCC(C)(C1)C2(C)C (configuration not stated)	-2%	i	-31*!	-14%	-1%
SMILES	BRCA1 expr up	PTHR1 ag	LDHA inh	RGS4 inh	p53 reactivation
CCOc1ccc2nc(N3C(=O)/C(=C/c4ccccc4)NC3=S)sc2c1	43%	-59%	-2	?	13µM*
Cc1oc(-c2ccccc2)nc1C(=O)NCc1ccccc1	nt	nt	-24	nt	nt
CCOc1ccc(-c2nc(C#N)c(NC3CC3)o2)cc1	10µM*	i	3	0%	?
CC(=O)c1ccc(N2CCN(S(=O)(=O)c3ccc4c(c3)NC(=O)CCS4)CC2)cc1	nt	nt	7	nt	nt
c1ccc(-c2noc(-c3ccccc3-c3ccccc3)n2)cc1	-12%	-2%	-8	-26%	7%
Cc1ccc(C(=O)c2cc3ccccc3o2)cc1	?	-17%[57.5 µM]	-7	10%	?
N#CCC(=O)N/N=C/c1cccc(Oc2ccccc2)c1	-11%	-6%	-6	15%	0%
COc1ccc(NC(=O)/C=C/c2cccc(F)c2)cn1	7.1µM*	-32%	-2	-17%	?
COc1cc2c(cc1NC(=O)CSc1ccc(C)cc1)oc1ccccc12	0%	?	3	-5%	-3%
COc1ccc(-c2cc(C(=O)Nc3cccc(Cl)c3)no2)cc1	3.2µM*	i	-4	23%	?
Cc1cc(Cl)ccc1OCCCc1n[nH]c(=S)n1Cc1ccco1	nt	nt	10	nt	nt
CC1=C(C(=O)Nc2ccccc2F)C(c2ccco2)C(C#N)=C(SCC(=O)NC(C)(C)C)N1 (configuration not stated)	nt	nt	9	nt	nt
Cc1ccc(-c2[nH]ncc2CNCc2cccnc2)cc1	nt	nt	-7	nt	nt
O=C(Nc1nnc(C2CCCC2)s1)C1CCC1	11µM*	i	-5	12%	10%
COc1ccc2oc(C(=O)C3CC3)c(N)c2c1	6.3µM*	-21%	2	19%	?
O=C(NCC1CC1)Nc1cccc(Cl)c1	92%	-10%	0	7%	17%
O=C(O)c1ccccc1Nc1ccc([N+](=O)[O-])cc1	13µM*	-26%	-4	-19%	?
COc1ccccc1-c1nn2c(=O)cc(C)nc2s1	10µM*	i	-16	0%	11%
O=C(CSc1nc2ccccc2s1)Nc1nc2ccccc2s1	nt	nt	0	nt	nt
CCc1ccccc1NC(=O)c1ccc(-c2csc(C)n2)cc1	3.5µM*	i	-6	-1%	2%
CCCn1c(=O)c2ccc(C(=O)NCC(C)C)cc2n2c(SCc3ccc(F)cc3)nnc12	nt	nt	-34*	nt	nt
CCN(CC)CC(=O)Nc1scc2c1c(=O)oc1ccccc12	11µM*	i	0	5%	10%
Clc1ccc(OCc2cc(-c3ccccc3)no2)cc1Cl	14µM*	-4%[57.5 µM]	-1	15%	?
COC(=O)c1ccccc1NC(=O)c1ccc2nccnc2c1	5%	-3%	-2	16%	12%
COc1cc(OC)cc(C(=O)Nc2ccc3oc(-c4ccccc4Cl)nc3c2)c1	nt	nt	4	nt	nt
SMILES	BRCA1 expr up	PTHR1 ag	LDHA inh	RGS4 inh	p53 reactivation
CC(C)n1nc(C(=O)Nc2cccc(C(F)(F)F)c2)c2ccccc2c1=O	nt	nt	2	nt	nt
NC(=O)COc1cccc(C2CC(=O)Nc3nc(N4CCCCC4)sc32)c1 (configuration not stated)	nt	nt	100	nt	nt
CCc1ccc(N=c2c([N+](=O)[O-])nn(-c3ccccc3)n2O)cc1	-3%	-30%[57.5 µM]	16	3%	40µM*
O=C(Nc1cccc(F)c1)Nc1ccc2c(c1)CCC2	2µM*	-17%	0	-11%	19%
NS(=O)(=O)c1cc(Br)c2c(c1)S(=O)(=O)NCN2	27%	i	-37*	nt	nt
N#CCC(=O)N/N=C\c1cc(Br)ccc1OC/C=C/c1ccccc1	8.9µM*	i	-6	6%	20%
COc1ccc(NC(=O)CN2CCN(Cc3ccccc3)CC2)cc1	1%	i	-5	14%	nt
O=C(Nc1ccc(Nc2ccccc2)cc1)c1ccc(Cl)cc1Cl	0%	-11%	2	-11%	nt
O=C(NCc1cccs1)Nc1ccc(Cl)cc1	10µM*	-14%	-4	4%	?

Source: PubChem (National Center for Advancing Translational Sciences (NCATS))
